HEK cytotox = Cytotoxic Profiling in HEK 293 Cell Line of Diverse Libraries Using Quantitative High-Throughput Screening. HEK 293 viability, ATP luminescence (CellTiter-Glo), 48-72 h. Potency, µM (highest dose often 115 µM), without a hit: at the highest dose activity change, negative = cytotoxicity, usual class: inhibitors. AID 1345083, 2018. 94,000 compounds, 6.6% hits; further: nearly all actives have a fitted effect of over 60% in size
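HEK 293 cells seeded at 250 cells/well were exposed to compound for 48 or 72 hr at 37 degree Celsius. Viability taken as ATP content by CellTiter-Glo luminescence.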
3T3 cytotox = Cytotoxic Profiling in NIH 3T3 Cell Line of Diverse Libraries Using Quantitative High-Throughput Screening. NIH 3T3 viability, CellTiter-Glo ATP luminescence, 48-72 h. AID 1345082, 2018. Potency, µM (top dose mostly 96.7 µM), for the others: at the highest dose activity change, negative = cytotoxicity, usual class: inhibitors. 94,000 compounds, 4.3% hits; further: nearly all actives have a fitted effect of over 55% in size
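NIH 3T3 cells at 400 cells/well received 23 nL of compound by pintool and were incubated 48 or 72 h at 37 °C. Viability was read as ATP-coupled CellTiter-Glo luminescence.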
Luciferase inh = Firefly luciferase inhibition profiling of diverse chemical library using quantitative high-throughput screening; purified P. pyralis luciferase, luminescence, biochemical; Potency, µM (titrated, usually from 115 µM), hits mostly inhibitors; 76,000 compounds, 2.5% hits; further: nearly all actives have a fitted effect of over 65% in size
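Biochemical qHTS: compound (6-point titration) added to 10uM D-luciferin plus 10uM ATP in Tris acetate pH 7.5 buffer with Mg, Tween-20 and BSA, then purified enzyme at 10nM; light output imaged.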
NPR1 antag = Natriuretic polypeptide receptor (hNpr1) antagonism - Primary qHTS; Atrial natriuretic peptide receptor 1 (Homo sapiens), P16066; 76,000 compounds, 1.6% hits; HEK293 hNpr1 GloSensor cGMP, ANP-stimulated luminescence; Potency, µM (top dose mostly 46.3 µM), without a hit: at the top dose activity change, negative = inhibition, most hits filed as inhibitors; calls by dose curve; further: nearly all actives have a fitted effect of over 60% in size
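HEK293 cells stably expressing human Npr1 and cGMP GloSensor pGS-40F, loaded 2 h with 2% GloSensor reagent, given compound 30 min at room temperature. Luminescence read before and 20 min after 0.1 nM hNppA.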
GPT2 inhibitor = Primary qHTS assay for inhibitors of Glutamate pyruvate transaminase 2 (GPT2). Alanine aminotransferase 2 (Homo sapiens), Q8TD30. 100,000 compounds, 0.25% hits. AID 1671188, 2021. Recombinant GPT2, coupled pyruvate oxidase/HRP Amplex Red fluorescence. Potency, µM (titrated, usually from 57.7 µM), inactives show at the highest dose activity change, negative = inhibition, hits mostly inhibitors; further: nearly all actives have a fitted effect of over 60% in size
Target sequence (Q8TD30 whole entry, looked up): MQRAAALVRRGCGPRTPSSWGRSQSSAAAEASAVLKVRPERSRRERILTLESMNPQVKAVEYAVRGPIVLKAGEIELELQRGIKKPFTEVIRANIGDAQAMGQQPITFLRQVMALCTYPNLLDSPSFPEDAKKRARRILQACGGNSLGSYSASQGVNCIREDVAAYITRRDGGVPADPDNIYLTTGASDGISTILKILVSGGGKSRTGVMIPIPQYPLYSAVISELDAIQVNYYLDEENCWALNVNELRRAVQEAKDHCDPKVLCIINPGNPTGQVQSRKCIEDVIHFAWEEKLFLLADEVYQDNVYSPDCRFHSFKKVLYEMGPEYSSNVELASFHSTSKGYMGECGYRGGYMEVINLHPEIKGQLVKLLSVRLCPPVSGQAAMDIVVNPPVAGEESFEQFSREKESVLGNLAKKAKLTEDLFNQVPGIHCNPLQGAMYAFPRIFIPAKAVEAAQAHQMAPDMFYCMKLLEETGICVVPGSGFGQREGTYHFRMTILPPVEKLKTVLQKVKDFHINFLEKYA
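GPT2 10ng/uL, a-KG 250uM, L-Ala 2mM, HEPES pH7.5 + 0.0001% Tween; 30 min RT. Then Amplex mix (PO/HRP/ThPP), 30 min RT dark, fluorescence. AOA 50uM used as positive control.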
* hit, by the source's call; i = inactive; ? = inconclusive; . = no result shown; [ ] = dose if it differs, or a comment. In the library only some 10% were active in any assay of this set; here they are far more common. Unless noted, the call rests on the fitted dose curve; in most records, active means well fitted curve in the direction sought with a large enough effect; inconclusive means small, poorly fitted or top-dose-only effect, or another doubt; inactive means no such curve, though single readings can be large; an effect the other way counts as inactive or inconclusive. On the % scale 0 is the no-effect control and ±100 the full control effect; potency means the concentration at half of the fitted maximal effect.

SMILES | HEK cytotox | 3T3 cytotox | Luciferase inh | NPR1 antag | GPT2 inhibitor
COc1ccc(CC2(CO)CCN(c3cc(OC)nc(N)n3)CC2)cc1 | 44.7µM* | -28.0% | i | ? | -6.2%
O=C(Nc1ccc(Cl)cc1)N1CCCC(C(=O)N2CCC(N3CCCC3=O)CC2)C1 (centres undefined) | -3.5% | -20.4% | . | . | i
CCOc1cc(=O)n2c(c1C(=O)Nc1ccc(OC)c(OC)c1)CCCC2 | 3.6% | i | i | 0.4% | -9.3%
CC(C)CCN1CCC2(COc3ccccc3C(=O)N2)C1 (centres undefined) | ? | 100µM* | i | -3.1%[70.6 µM] | i
COc1ccc(CN2CC(c3ncc4c(-c5ccccc5)nccn34)C2)cc1O | ? | 89.1µM* | i | -24.9%[70.6 µM] | 0.4%[88.5 µM]
Cc1ccccc1C(=O)NC1CCN(c2nc3ncccc3o2)C1 (centres undefined) | i | -5.7%[138 µM] | . | . | i
CC#CCn1cc2c3c(cccc31)[C@H](CC(C)C)N[C@H](C(=O)N1CCN(C)CC1)C2 | ? | 89.1µM* | i | 1.9%[70.6 µM] | -4.5%[88.5 µM]
O=C(Cc1c[nH]c2ncc(-c3ccoc3)cc12)N1CCOCC1 | ? | ? | i | -11.9%[70.6 µM] | i
O=S(=O)(Cc1ccccc1)N1CCC(Oc2ccc(-c3noc(C4CC4)n3)cc2)C1 (centres undefined) | 39.8µM* | ? | i | ? | i
CC1CCCCN1CCCNC(=O)c1cc2c(s1)CN(C1CCCC1)C2 (centres undefined) | 79.4µM* | ? | ? | -3.7% | i
CN1C(=O)c2sccc2N(C)c2nc(Nc3ccc(S(N)(=O)=O)cc3)ncc21 | . | . | . | . | i
CNC(=O)C(C)(C)N1CCC[C@H]1C(=O)N1CCCCCC1 | i | 2.7%[174 µM] | i | 1.7%[70.6 µM] | 0.4%[88.5 µM]
CN(C)C(=O)N1CCCC1C(=O)N1CCC(N2CCOCC2=O)CC1 (centres undefined) | i | 0.0% | . | . | 1.2%
Cc1cccc(-n2nc(C)c(CCC(=O)N3CCOCC3)c2Oc2ccccc2C)c1 | ? | ? | i | -11.5% | i
CCNC(=O)N1CCCC(c2noc(COc3ccccc3)n2)C1 (centres undefined) | -10.9% | -28.3% | 31.6µM* | -24.6% | i
O=C(C1CC1)N1CCC(C(=O)N2CCC(N3Cc4ccccc4C3=O)CC2)CC1 | -10.3% | -15.4% | . | . | -2.1%
COc1cccc(CN2CCC(C(=O)N3CCCCCCNC(=O)CC3)CC2)c1 | i | -2.4% | i | 1.8% | i
O=C(c1cccc(C(F)(F)F)c1)N1CCOCC2(CN(Cc3ccccc3)C2)C1 | 7.08µM* | 7.08µM* | i | -3.0%[70.6 µM] | 1.1%[88.5 µM]
Cc1nnc2ccc(N3CCCC(NC(=O)NC(C)C)C3)nn12 (centres undefined) | -16.4%[172 µM] | -20.9%[138 µM] | . | . | .
COCCn1ccc2c(C3=CCOCC3)nc(-c3cccc(NC(C)=O)c3)cc21 | ? | ? | i | -4.9%[70.6 µM] | ?
COc1ccc(-c2[nH]ncc2CN2CCn3nnc(CCC(=O)N4CCCC4)c3C2)cc1 | -5.1% | -9.8% | i | -0.3% | i
CC(=O)N1CCN(C(=O)C2CCc3nnc(CN[S+](=O)([O-])c4ccccc4Cl)n32)CC1 (centres undefined) | -2.6% | -10.2% | . | . | i
COC(=O)N1CCN(Cc2ccccc2-c2ccc(C)c(Cl)c2)CC1 | ? | ? | . | . | -11.7%
CCOc1ccc(C(=O)NC2CCN(c3cc(-c4ccc(Cl)cc4)[nH]n3)C2)cc1 (centres undefined) | ? | ? | i | -18.1% | -29.1%
O=c1n(-c2ccc([N+](=O)[O-])cc2)nc2n1CCN(Cc1cccc3ccccc13)C2 | ? | ? | i | -19.6% | i
SMILES | HEK cytotox | 3T3 cytotox | Luciferase inh | NPR1 antag | GPT2 inhibitor
Cc1cc(=O)n(CC(=O)Nc2ccc(C)c(C)c2)c(N2CCC(C)CC2)n1 | ? | ? | i | -30.5% | i
O=C(CC1C(=O)NCCN1Cc1cccc(Oc2ccccc2)c1)NCc1ccco1 (centres undefined) | 25.1µM* | ? | i | 6.3% | 2.8%
COc1ccc(Nc2ccnc(N3CCCC(C(=O)NC(C)C)C3)n2)cc1 (centres undefined) | ? | ? | . | . | i
Fc1ccccc1CN1CCC[C@H]1c1nc(-c2ccnc(N3CCOCC3)c2)no1 | 89.1µM* | ? | i | -24.4%[70.6 µM] | ?
COc1cc(F)cc(-c2cccc(CCOc3cnc4c(ccn4CC(=O)O)c3)c2)c1 | ? | ? | i | 0.1%[70.6 µM] | -9.0%[88.5 µM]
O=C(O)c1cccc(C(=O)CCC2OC(n3cnc4c(=O)[nH]cnc43)C(O)C2O)c1 (centres undefined) | . | . | . | . | i
O=C(Cc1cccc(Cl)c1)N1CCC(C(=O)N2CCC(N3Cc4ccccc4C3=O)CC2)CC1 | 50.1µM* | ? | . | . | 1.6%
COc1ccc(-c2ccc(C(=O)N3CCCCC3)cc2)nn1 | ? | 28.2µM* | . | . | .
CC1(c2ccccc2)N(Cc2ncccn2)C(=O)OC12CCN(C(=O)c1ccc(Oc3ccccc3)cc1)CC2 (centres undefined) | 39.8µM* | 39.8µM* | i | -5.3% | i
Cn1cc(CN2C[C@H](C(=O)Nc3ccc(F)cc3)C[C@H]2c2cccc(C(F)(F)F)c2)cn1 | ? | ? | i | -9.7% | -0.1%
Cc1noc(C)c1-c1ncc2c(n1)OCCN(Cc1ccccc1)C2=O | -40.5%[172 µM] | ? | i | -7.7%[70.6 µM] | -8.6%[88.5 µM]
COc1cc(CNC(=O)c2nc(C(O)c3ccccn3)oc2C)cc(OC)c1 (centres undefined) | ? | 79.4µM* | i | -15.9%[70.6 µM] | -12.4%[88.5 µM]
O=C(c1ccc2cc[nH]c2c1)N1CCCC(Cc2noc(-c3ccccc3)n2)C1 (centres undefined) | ? | 20µM* | i | 0.7% | i
COc1ccc(CNC(=O)C[C@@H]2CCNC[C@@H]2Cc2cc(-c3ccc(OC)cc3)on2)cc1 | 39.8µM* | ? | i | -12.9% | -22.9%
O=C(NC1CCN(c2cc(-c3ccccc3)[nH]n2)CC1)c1cccc(Cl)c1 | 28.2µM* | ? | i | 0.0% | 1.3%

From PubChem
